D3 antag: qHTS of D3 Dopamine Receptor Antagonist: qHTS; D(3) dopamine receptor (Homo sapiens), P35462; D3R cells, DiscoveRx beta-arrestin luminescence, antagonist mode; hits give low values; max response, negative = inhibition, %; 2.5% of 360,000 active; in the data active = max response below about -50%; inconclusive = no clear call, values can overlap the other calls
Target sequence (P35462 whole entry, looked up): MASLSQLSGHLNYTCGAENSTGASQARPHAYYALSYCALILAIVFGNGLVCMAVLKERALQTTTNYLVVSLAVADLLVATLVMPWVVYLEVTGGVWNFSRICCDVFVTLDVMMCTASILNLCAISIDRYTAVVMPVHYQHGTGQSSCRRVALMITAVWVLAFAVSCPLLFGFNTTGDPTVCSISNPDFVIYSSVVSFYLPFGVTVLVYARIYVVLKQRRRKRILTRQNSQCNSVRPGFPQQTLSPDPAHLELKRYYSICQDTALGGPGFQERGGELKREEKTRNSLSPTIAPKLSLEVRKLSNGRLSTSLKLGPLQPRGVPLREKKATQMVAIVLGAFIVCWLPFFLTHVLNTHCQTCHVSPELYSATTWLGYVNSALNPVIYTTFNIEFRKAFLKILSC
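Cells expressing the human receptor were seeded at 1500 cells/well, incubated overnight at 37 degrees C in 5% CO2, then exposed to library compounds with dopamine controls for 90 minutes at 37 degrees C before luminescent detection.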
D3 ag: qHTS of D3 Dopamine Receptor Agonist: qHTS | D3R DiscoveRx beta-arrestin cells, luminescence, 90 min | max activation, % | 0.58% of 410,000 active | AID 652048, 2013; in the data active = max activation above about 30%
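Cells at 1500/well, incubated overnight, then treated with pinned compounds (dopamine as control) for 90 min at 37 degrees C. DiscoveRx reagent added for 30 - 60 minutes at room temperature; luminescence read.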
IL1B secr inh: qHTS for Inhibitors of Inflammasome Signaling: IL-1-beta AlphaLISA Primary Screen | THP-1 LPS/ATP IL-1B secretion, AlphaLISA, 16 h; hits give low values | activity change, % at 57.5 µM | 4.7% of 360,000 active | AID 743279, 2014; in the data active = activity change below about -50%; inconclusive = mostly about -30% to -49%
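THP-1 cells pretreated 1 hr with compounds (up to 57.5 uM final), then stimulated with LPS (250 ng/mL final) plus ATP (1.25 mM final); secreted IL-1B measured by AlphaLISA after 16 hr, decreased signal indicating inhibition.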
ATXN2 expr inh: Primary qHTS for Inhibitors of ATXN expression; HEK-293 ATXN2-luciferase reporter, luminescence, 24 h; Potency, µM (top dose mostly 57 µM), actives largely listed as inhibitors; 0.72% of 360,000 active; note: nearly all actives have a fitted effect of over 55% in size
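ATXN2-luciferase reporter cells (luciferase flanked by upstream and downstream ATXN2 gene portions) were treated 24 h at 37 °C with compounds at up to 57 uM. SteadyGlo luminescence gave expression; GF-AFC fluorescence gave viability.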
a7 integrin act: qHTS for Activators of Integrin-Mediated Alleviation for Muscular Dystrophy; 0.064% of 350,000 active; alpha7betagal myoblasts, beta-gal FDG fluorescence, 48 h; Potency, µM (top dose mostly 38.3 µM), hits mostly activators; note: nearly all actives have a fitted effect of over 60% in size
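Alpha7betagal+/- myoblasts (passage 13) were plated 16-24 hr, then exposed to compounds (1:260 dilution of DMSO stock) for 48 hours at 37C. After MPER lysis, β-galactosidase reporter activity was read as FDG fluorescence (ex 480/em 540) after 30 minutes.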
ATXN viability: Viability Counterscreen for Primary qHTS for Inhibitors of ATXN expression | 0.49% of 400,000 active | AID 651635, 2014 | S2 cells (HEK-293 line with an ATXN2-luciferase reporter) viability, CellTiter-Fluor protease fluorescence, 24 h | Potency, µM (top dose mostly 56.7 µM), most hits filed as cytotoxic; note: nearly all actives have a fitted effect of over 40% in size
Of the large screens only hits and unclear results are named; the others gave an inactive call. Hits are enriched below; roughly 7% of the tested compounds scored in any of these assays. Unless noted, calls come from the whole dose curve; as a rule, active = well fitted curve in the direction sought with a large enough effect; inconclusive = small, poorly fitted or top-dose-only effect, or another doubt; inactive = no such curve, though single readings can be large; an effect the other way counts as inactive or inconclusive.

O=[N+]([O-])c1ccc(SCc2c(F)cccc2Cl)nc1	none
CCc1[nH]nc2c1C(c1cccnc1)C(C#N)=C(N)O2 (stereo not drawn)	none
CCOc1ccc(Nc2c(S(=O)(=O)c3ccc(Cl)cc3)cnc3ccc(OC)cc23)cc1	none (no result: D3 antag, IL1B secr inh, a7 integrin act)
COc1cccc2cc(C(=O)NCc3ccccc3)c(=N)oc12	IL1B secr inh -105
O=C(CN1CCCC1)Nc1ccc(-c2nc3cc(NC(=O)CN4CCCC4)ccc3o2)cc1	IL1B secr inh -56, ATXN2 expr inh inconclusive, ATXN viability 13µM
O=C1C=C(O)c2cccc3cccc1c23	D3 antag -76
CC(=O)c1ccc(OC(C)C)c(CC(C(N)=O)C(N)=O)c1	none
Cc1ccc(C(NC(N)=O)c2ccccc2C)cc1 (stereo not drawn)	none
COC(=O)C1=C(C)N(Cc2ccc(C)cc2)C(=O)/C1=C\c1cc(OC)c(OC)c(OC)c1	IL1B secr inh -79.1
O=C(N/N=C/c1ccc[nH]1)c1ccccc1[N+](=O)[O-]	none
Cc1cc(SCC(=O)N/N=C/c2ccccc2C(=O)O)c(C)cc1Br	none
CCN1CCN(C(=O)c2cc3sccc3n2CC(=O)c2ccccc2)CC1	D3 antag -56
CC(=O)c1ccc(S(=O)(=O)N2CCN(CCOc3ccc(Br)cc3)CC2)cc1	D3 ag 49, ATXN2 expr inh inconclusive, ATXN viability inconclusive
CCOc1ccc(CCN2C(=S)N([C@@H](Cc3ccc(O)cc3)CN3CCC[C@@H]3CN3C(=S)NC[C@@H]3Cc3ccc(O)cc3)C[C@@H]2Cc2ccc(O)cc2)cc1	D3 antag inconclusive, IL1B secr inh -56.8, ATXN2 expr inh inconclusive, ATXN viability inconclusive (no result: a7 integrin act)
CCc1ccc(C2CC(c3ccc(Cl)cc3)=NNC2=O)cc1 (stereo not drawn)	IL1B secr inh -52
O=[N+]([O-])c1cccc(C=NNc2ccc3ccccc3n2)c1O	D3 antag -54, ATXN2 expr inh inconclusive, ATXN viability inconclusive
Cc1cccc(C)c1NC(=O)C(C)n1c(-c2ccc(=O)[nH]c2)nc2ccccc21 (stereo not drawn)	none (no result: ATXN2 expr inh, a7 integrin act, ATXN viability)
COC(=O)c1cc(O)cc(OC)c1Oc1cc(C)cc(O)c1C(=O)O	D3 antag inconclusive, IL1B secr inh inconclusive, ATXN2 expr inh inconclusive
O=C(c1cc(-c2cccc(O)c2)on1)N1CCN(C(c2ccccc2)c2ccccc2)CC1	IL1B secr inh -53, a7 integrin act inconclusive, ATXN viability inconclusive
COC(=O)C1=C(C(=O)OC)SC(=C2C(=S)C(C)(C)N(C(=O)C3CC3)c3ccccc32)S1	IL1B secr inh -50.3
COc1ccc2nc(NCc3ccccc3)[nH]c2c1	D3 antag inconclusive, IL1B secr inh -102
COc1cccc(CN2CCN(c3ccc(F)cc3)C2=O)c1	IL1B secr inh -51
CC(=O)Nc1cccc(C(=O)/C=C/c2ccc(Br)cc2)c1	IL1B secr inh -107, ATXN2 expr inh inconclusive (no result: ATXN viability)
c1cc2ccc3ccc(CN4CCOCC4)c4ccc(c1)c2c34	D3 antag inconclusive, IL1B secr inh -77
CC(C)Cc1ccc(/C(=N/O)C(=O)O)s1	none
Cc1ccc(NC(=O)c2cccc(S(=O)(=O)N3CCN(C)CC3)c2)cc1F	none
OC1(C#CCCN2CCCCC2)c2ccccc2-c2ccccc21	none
CC1CCCN(c2ncnc3c2cnn3-c2ccc(Cl)cc2)C1 (stereo not drawn)	ATXN2 expr inh inconclusive
CC(C)(C)c1ccc(C(=O)OCC(=O)Nc2sc3c(c2C#N)CCC3)cc1	a7 integrin act 5µM
CCCCOc1ccc(Br)cc1CSC(=N)N	IL1B secr inh -228.8, ATXN2 expr inh inconclusive, ATXN viability inconclusive
Cc1csc(SCC(=O)c2c(N)n(C)c(=O)n(C)c2=O)n1	none
Cc1nc2c(OCc3cc(Cl)cc(Cl)c3)cccn2c1N(C)C(=O)CCC1CCCC1	D3 antag inconclusive, IL1B secr inh -67, ATXN2 expr inh inconclusive (no result: a7 integrin act)
COc1ccc2c(c1)N(C[C@H](C)CN(C)C)c1ccccc1S2	D3 antag -106, IL1B secr inh inconclusive, ATXN2 expr inh inconclusive, ATXN viability inconclusive (no result: a7 integrin act)
Cc1cc(C)cc(OCCNC(=O)C(C)N2C(=O)c3ccccc3C2=O)c1 (stereo not drawn)	none
COc1ccc2nc(C)cc(Nc3ccc(C(=O)O)cc3)c2c1	none (no result: ATXN2 expr inh)
CCn1c(CNc2ccc(OC)cc2)nnc1SCC(=O)Nc1ccc(F)cc1	none
COc1cc(C2CC(=O)Oc3c(C(CCN4CCN(c5ccccc5)CC4)c4ccc(N(C)C)cc4)c(OC)cc(OC)c32)cc(OC)c1OC (stereo not drawn)	D3 antag -102.8
Cc1ccc(C)n1CCN1CCN(C(=O)c2ccc(Cl)cc2)CC1	D3 antag -78, IL1B secr inh inconclusive
C[C@H](CO)N1C[C@H](C)[C@@H](CN(C)S(C)(=O)=O)Oc2ccc(NC(=O)C3CCCCC3)cc2C1=O	D3 ag 52.3
CCCc1c(-c2cccc(F)c2)ncn1Cc1ccccc1OC	ATXN viability inconclusive (no result: a7 integrin act)
Cc1cc(SCC(=O)N/N=C/c2ccc(O)cc2O)c(C)cc1Br	ATXN2 expr inh 18µM
CNC(=S)N1CCN(c2ccccc2OC)CC1	D3 antag inconclusive
Cc1nn(C)c(C)c1NS(=O)(=O)c1ccc(N2CCCC2=O)cc1	IL1B secr inh -57
COc1ccc(-n2nc([N+](=O)[O-])c(=NCCC3=CCCCC3)n2O)cc1	IL1B secr inh -55.4, ATXN viability inconclusive
Cc1onc(-c2c(F)cccc2Cl)c1C(=O)N1CCc2ccccc21	D3 ag 34
CCOc1cc(/C=C(\C#N)C(=O)Nc2ccc(C)cc2)ccc1OCc1cc(=O)n2nc(CC)sc2n1	D3 ag 48 (no result: D3 antag, IL1B secr inh, a7 integrin act)
Cc1cccc(N2C(=O)N(Cc3ccc(C(C)(C)C)cc3)c3ccccc3S2(=O)=O)c1	none (no result: D3 antag, IL1B secr inh, a7 integrin act)
Cc1ccc(NC(=O)N2CCCC(c3ccccc3)C2)cc1 (stereo not drawn)	D3 ag 34.0
CCCN1C2CCCC1CC(NC(=O)c1cccc(Cl)c1)C2 (stereo not drawn)	ATXN viability inconclusive
C=CCNC(=S)Nc1ccc(C)c(S(=O)(=O)N2CCCCC2)c1	none (no result: ATXN viability)
COC(=O)COc1cccc(NS(=O)(=O)c2cccc([N+](=O)[O-])c2)c1	IL1B secr inh -194.2
O=C(Oc1ccc(Br)cc1C(=S)N1CCCCC1)c1cc([N+](=O)[O-])cc([N+](=O)[O-])c1	none

Bioassay records as filed in PubChem.
